Compounds without any hit were thinned out: in the full panel of roughly 83,000, 20% have a hit.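 Method: cells in 96-well plates; compound added at one concentration; 48 h incubation; percent growth measured; values under 10 scored active.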 Unmarked numbers belong to inactive results. Activity calls are given as the source filed them.
Legend:
Assay in all cases: NCI-60 one-dose screen, 48 h (100 = growth as untreated, 0 = no growth, -100 = all killed)
Conditions in all cases: 10 µM
HT29 colon = tested on: HT29 colon
SNB-75 CNS = tested on: SNB-75 CNS
SNB-19 CNS = tested on: SNB-19 CNS
U251 CNS = tested on: U251 CNS
PC-3 prostate = tested on: PC-3 prostate
SK-MEL-5 melanoma = tested on: SK-MEL-5 melanoma
UACC-62 melanoma = tested on: UACC-62 melanoma
LOX IMVI melanoma = tested on: LOX IMVI melanoma
SK-MEL-28 melanoma = tested on: SK-MEL-28 melanoma
SN12C renal = tested on: SN12C renal
UO-31 renal = tested on: UO-31 renal
ACHN renal = tested on: ACHN renal
CAKI-1 renal = tested on: CAKI-1 renal
A498 renal = tested on: A498 renal
CCRF-CEM leukemia = tested on: CCRF-CEM leukemia
MOLT-4 leukemia = tested on: MOLT-4 leukemia
SR leukemia = tested on: SR leukemia
SK-MEL-2 melanoma = tested on: SK-MEL-2 melanoma
EKVX NSCLC = tested on: EKVX NSCLC
TK-10 renal = tested on: TK-10 renal

| SMILES | growth (HT29 colon) | growth (SNB-75 CNS) | growth (SNB-19 CNS) | growth (U251 CNS) | growth (PC-3 prostate) | growth (SK-MEL-5 melanoma) | growth (UACC-62 melanoma) | growth (LOX IMVI melanoma) | growth (SK-MEL-28 melanoma) | growth (SN12C renal) | growth (UO-31 renal) | growth (ACHN renal) | growth (CAKI-1 renal) | growth (A498 renal) | growth (CCRF-CEM leukemia) | growth (MOLT-4 leukemia) | growth (SR leukemia) | growth (SK-MEL-2 melanoma) | growth (EKVX NSCLC) | growth (TK-10 renal) |
| --- | --- | --- | --- | --- | --- | --- | --- | --- | --- | --- | --- | --- | --- | --- | --- | --- | --- | --- | --- | --- |
| O=C1NC(=O)c2ncccc21 | 108% | 98% | 107% | 106% | 107% | 95.1% | 112% | 101% | 110% | 105% | 104% | 110% | 96.4% | 110% | 99.1% | 106% | 111% |  |  |  |
| CC(C)(C)NC/C(=C\c1ccccc1)C(=O)c1ccccc1 | -46.1% (active) | 26.9% | 66.1% | -18.1% (active) | 0.348% (active) | -66.9% (active) | -79.3% (active) | -77% (active) |  | -45.8% (active) | -83.3% (active) | -50.9% (active) | -7.54% (active) | 64.4% | 10.7% | 10.3% | -1.67% (active) | -64.3% (active) | 24.7% | 0.816% (active) |
| Cc1ccc(S(=O)(=O)Oc2ccc3c4c(c(=O)oc3c2)CCCCC4)cc1 | 6.29% (active) | 76.2% | 86.8% | 38.7% | 33.5% | 20.5% | 56.5% | 62.8% | 79.5% | 66.2% | 64.6% | 78.7% | 59.6% | 61.8% | 43% | 42.2% | 2.57% (active) |  |  | 74.3% |
| Clc1ccc(Sc2nc(NC3CC3)nc(Sc3ccc(Cl)cc3)n2)cc1 | 48.8% | 92% | 105% | 80% | 46.8% | 87.9% | 82.2% | 91.3% | 87.5% | 88.5% | 62.3% | 84.6% | 51.9% | 83.9% | 76.4% | 43.8% | 67.3% |  |  | 112% |
| CC1=C(N2CCOCC2)C(N2CCOCC2)=C(C)C(=O)C1=O | 111% | 97.4% | 103% | 101% | 104% | 99.2% | 109% | 101% | 106% | 110% | 83.6% | 101% | 101% | 88.6% |  | 92.7% | 97.4% |  |  | 99% |
| Oc1[nH]c2cc(Cl)ccc2c1/C=c1/ccc2c(c1)N=C(c1cc(F)cc(F)c1)N=2 | 3.28% (active) | -21.5% (active) | 64.5% | 20.7% | 13% | 15.5% | 36.4% | 37.7% |  | 64% | 43.3% | 46.3% | 17.1% | 0.502% (active) | 9.33% (active) | 8.56% (active) | 11.4% | 20.4% | 57.2% | 58.8% |
| O=C(Nc1cccc(-n2cc(-c3ccncc3)c(-c3ccc(O)c(Cl)c3)n2)c1)c1ccc(Cl)c(Cl)c1 | 69.8% | 38.5% | 72.8% | 11% | 37.9% | 48.1% | 51.1% | 53% | 47.6% | 70.9% | 36.3% | 49% | 13% | 74.6% | 33% | 45.8% | 15.1% |  |  | 104% |
| C/C(=N\Nc1nc2ccccc2s1)c1ccncn1 | 25.1% | 61.8% | 51.1% | 33.6% | 27.3% | 31.4% | 41.7% | 31.5% |  | 46.7% | 19.8% | 12.6% | 29.9% | 63.3% | 5.95% (active) | 2.87% (active) | 17.8% | 63% | 22.7% | 50.6% |
| c1ccc([C@H]2CN3CCSC3=N2)cc1 | 101% | -20.8% (active) | 110% | 107% | 98.9% | 103% | 99% | 102% |  | 109% | 88.2% | 107% | 93.6% | 85% | 99.1% | 98.5% | 103% | 105% | 98.3% | 112% |
| O=S(=O)(NCCCNc1nccc(-c2c(-c3ccc(F)cc3)nc3sccn23)n1)c1ccc(F)cc1 | 3.28% (active) | 40.7% | 93.2% | 35.9% | 32.3% | 31.6% | 18.5% | 28.3% | 67.3% | 52.3% | 3.14% (active) | 30.8% | 29.9% | 56.3% | 17.5% | 22.6% | 25.5% |  |  | 38.3% |
| COc1ccc(Oc2nc(NC3CCCC3)nc(Sc3ccc(OC)cc3)n2)cc1 | 43.7% | 75.3% | 90.9% | 44.4% | 43% | 45.7% | 71.1% | 72.6% | 86% | 78.9% | 57.5% | 79.5% | 49.3% | 65.5% |  | 40.2% | 45.7% |  |  | 109% |
| COC(=O)[C@@H]1[C@H](O)[C@H](C)[C@H](O)[C@@](C)(O)/C=C\C=C(C)C(=O)Nc2c(C)c(OC(C)=O)c3c(c2O)C(=O)C(C)=C2OCOC(=C23)C(C)=C[C@@](C)(O)[C@H](O)[C@@H](C)[C@H]1OC(C)=O | 111% | 81.9% | 112% | 104% | 22% | 98% | 97.8% | 104% |  | 108% | 88.7% | 110% | 100% | 120% | 111% | 95.6% | 92.1% | 117% | 108% | 126% |
| COc1ccc(S(=O)(=O)NCCCNc2nccc(-c3c(-c4ccc(F)cc4)nc4sccn34)n2)cc1 | 11% | 49.3% | 99.1% | 50% | 52.9% | 49.5% | 48.5% | 40.1% | 73.5% | 59.5% | 22.1% | 36.5% | 39.4% |  | 37.6% | 34.4% | 28.3% |  |  | 60.5% |
| COc1ccc(N2C(=O)C3c4[nH]c5ccc(OCc6ccccc6)cc5c4C4CCC(C(C)C)CC4C3C2=O)cc1 (centres undefined) | 89.3% | 31.3% | 104% | 18.8% | 88.3% | 99.5% | 94.2% | 90.1% |  | 103% | 91.7% | 3.44% (active) | 94% | 105% | 71.9% | 30.8% | 64.6% | 101% | 115% | 116% |
| CN(C)c1ccc(Cc2ccc(N(C)C)cc2Cl)c(Cl)c1 | 102% | 77.7% | 102% | 110% | 86.8% | 91.9% | 88.6% | 96% |  | 99.2% | 67.6% | 98.4% | 99.1% |  | 91.6% | 46% | 88.9% | 113% | 103% | 88.9% |
| COc1cc(C2CC(c3ccc(Nc4ccnc5cc(Cl)ccc45)cc3)=NN2c2ccc(Cl)cc2)cc(OC)c1OC (centres undefined) | 32.6% | 57.2% | 67.9% | 51.9% | 36.4% | 46.8% | 22.2% | 56.3% |  | 59.5% | 18.4% | 38% | 18.6% | 52.3% | 28% | 31.5% | 12.2% | 55.2% |  | 64.1% |
| CCCCCCCCCCCC[n+]1ccc(C(N)=O)cc1 | 5.01% (active) | -4.25% (active) | 18.6% | -3.1% (active) | -18.2% (active) | -6.99% (active) | 29% | 25.6% |  | 12.3% | 64.4% | 87.5% | 41.1% | 78.9% | 13% | 13.6% | 14.5% | 30.9% | 22.2% | -28% (active) |
